Source: PubChem BioAssay (EPA / NIEHS)
Records with an inconclusive call do not appear. The source made the active and inactive calls. The calls were made as follows, unless noted: active = hit-call score of the fitted dose curve at least 0.9, where 1 is the maximum; inactive = score below 0.9.

Legend:
[1] = ATG_NFI_CIS: Attagene CIS-FACTORIAL HepG2 Assay for human Nuclear Factor I (NFI) (AID 2282989); conditions: HepG2 cis-regulatory reporter, NFI response element transcription; actives raise or lower the signal
In short: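 Transient MRTU transfection of HepG2 → 24 h chemical dosing → total RNA, oligo(dT) RT → PCR, 6-FAM primer extension, HpaI cut → capillary electrophoresis. Endpoint fitted bidirectionally relative to DMSO.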

[2] = molecular target: Myc proto-oncogene protein (Homo sapiens) (UniProt P01106); experiment: ATG_Myc_CIS: Attagene CIS-FACTORIAL HepG2 Assay for human Myelocytomatosis (Myc) Proto-Oncogene Transcription Factor (AID 2282990); conditions: HepG2, Attagene cis-reporter transcription factor activity; actives raise or lower the signal
Myc proto-oncogene protein (Homo sapiens), sequence (P01106 whole entry, looked up): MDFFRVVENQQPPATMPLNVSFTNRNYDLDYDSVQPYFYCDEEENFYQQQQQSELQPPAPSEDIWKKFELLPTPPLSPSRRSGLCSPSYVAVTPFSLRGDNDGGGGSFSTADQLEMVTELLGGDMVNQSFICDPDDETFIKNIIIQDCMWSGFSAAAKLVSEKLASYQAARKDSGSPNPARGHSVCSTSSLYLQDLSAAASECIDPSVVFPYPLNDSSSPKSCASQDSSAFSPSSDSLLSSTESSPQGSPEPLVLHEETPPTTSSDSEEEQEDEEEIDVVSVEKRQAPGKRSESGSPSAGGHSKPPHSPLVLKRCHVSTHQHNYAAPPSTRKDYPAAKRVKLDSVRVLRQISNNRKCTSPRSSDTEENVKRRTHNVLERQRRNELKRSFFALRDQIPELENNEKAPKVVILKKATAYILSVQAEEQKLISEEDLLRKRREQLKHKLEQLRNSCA
In short: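 Transiently transfected HepG2 cells bearing cis-promoter reporter units for endogenous transcription factors; 24 h exposure. Reporter mRNA measured by RT-PCR, 6-FAM primer extension, HpaI cut and capillary electrophoresis; bidirectional fit relative to DMSO.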

[3] = ATG_NF_kB_CIS: Attagene CIS-FACTORIAL HepG2 Assay for human Nuclear Factor Kappa B (NF-kB) (AID 2282991); conditions: HepG2 Attagene cis-factorial NF-kB reporter mRNA; actives raise or lower the signal
In short: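 DMSO served as negative control and baseline for bidirectional curve fitting. Transiently transfected HepG2 cells were dosed for 24 h, then reporter transcripts were measured by RT-PCR with capillary electrophoresis detection.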

[4] = ATG_Oct_MLP_CIS: Attagene CIS-FACTORIAL HepG2 Assay for human Octamer-Binding Transcription Factor (Oct) (AID 2282993); conditions: HepG2 Attagene cis-factorial Oct reporter, mRNA; actives raise or lower the signal
In short: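 Transient MRTU transfection of HepG2 → 24 h compound treatment → RNA isolation, reverse transcription, PCR → 6-FAM primer extension, HpaI digest → capillary electrophoresis. Activity fitted both directions against DMSO.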

[5] = molecular target: Cellular tumor antigen p53 (Homo sapiens) (UniProt P04637); experiment: ATG_p53_CIS: Attagene CIS-FACTORIAL HepG2 Assay for human p53 Transcription Factor (AID 2282994); conditions: HepG2 p53 cis-element reporter, Attagene mRNA; actives raise or lower the signal
Cellular tumor antigen p53 (Homo sapiens), sequence (P04637 whole entry, looked up): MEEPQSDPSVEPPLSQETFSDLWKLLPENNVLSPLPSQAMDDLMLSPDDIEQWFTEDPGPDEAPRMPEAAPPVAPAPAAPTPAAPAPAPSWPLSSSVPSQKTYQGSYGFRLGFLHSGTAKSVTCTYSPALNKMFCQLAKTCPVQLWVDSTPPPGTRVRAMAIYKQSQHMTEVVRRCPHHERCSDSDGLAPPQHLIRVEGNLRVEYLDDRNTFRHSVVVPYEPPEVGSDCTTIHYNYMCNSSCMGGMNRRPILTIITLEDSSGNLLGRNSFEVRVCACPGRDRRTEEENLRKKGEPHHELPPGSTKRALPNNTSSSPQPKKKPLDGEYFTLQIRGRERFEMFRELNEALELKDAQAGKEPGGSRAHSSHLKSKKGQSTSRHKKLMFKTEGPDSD
In short: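 HepG2, transient MRTU transfection (cis promoter elements, endogenous TFs); 24 h dosing; RNA isolation, RT-PCR, 6-FAM primer extension, HpaI digest, CE fluorescence; bidirectional fit vs DMSO.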

[6] = molecular target: human Peroxisome Proliferator-activated Receptor alpha (PPARa), PPARA (gene 5465) (UniProt Q07869); experiment: ATG_PPARa_TRANS: Attagene TRANS-FACTORIAL HepG2 Assay for human Peroxisome Proliferator-activated Receptor alpha (PPARa) (AID 2283001; active = hit-call score of the fitted dose curve at least 0.9, where 1 is the maximum)
human Peroxisome Proliferator-activated Receptor alpha (PPARa), PPARA (gene 5465), sequence (Q07869 whole entry, looked up, the tested form may be a part): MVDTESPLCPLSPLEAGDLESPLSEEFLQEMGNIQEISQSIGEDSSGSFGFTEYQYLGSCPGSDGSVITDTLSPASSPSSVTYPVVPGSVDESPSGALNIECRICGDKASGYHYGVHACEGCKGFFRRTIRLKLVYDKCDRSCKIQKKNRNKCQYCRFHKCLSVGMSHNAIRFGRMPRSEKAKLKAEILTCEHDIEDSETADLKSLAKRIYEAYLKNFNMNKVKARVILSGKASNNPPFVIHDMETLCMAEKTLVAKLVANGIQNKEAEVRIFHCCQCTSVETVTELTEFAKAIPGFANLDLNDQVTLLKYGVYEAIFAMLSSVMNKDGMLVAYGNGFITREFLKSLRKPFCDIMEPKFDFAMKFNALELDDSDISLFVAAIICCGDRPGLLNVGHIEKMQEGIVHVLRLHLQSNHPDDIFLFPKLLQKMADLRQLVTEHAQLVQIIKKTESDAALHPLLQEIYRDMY
In short: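 Measures transcriptional activity of an exogenous chimeric PPARa-Gal4 protein in transiently transfected HepG2 cells after 24 h dosing. Reporter mRNA quantified via RT-PCR and capillary electrophoresis; DMSO served as negative control.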

[7] = molecular target: human Peroxisome Proliferator-activated Receptor delta (PPARd), PPARD (gene 5467) (UniProt Q03181); experiment: ATG_PPARd_TRANS: Attagene TRANS-FACTORIAL HepG2 Assay for human Peroxisome Proliferator-activated Receptor delta (PPARd) (AID 2283002; active = hit-call score of the fitted dose curve at least 0.9, where 1 is the maximum)
human Peroxisome Proliferator-activated Receptor delta (PPARd), PPARD (gene 5467), sequence (Q03181 whole entry, looked up, the tested form may be a part): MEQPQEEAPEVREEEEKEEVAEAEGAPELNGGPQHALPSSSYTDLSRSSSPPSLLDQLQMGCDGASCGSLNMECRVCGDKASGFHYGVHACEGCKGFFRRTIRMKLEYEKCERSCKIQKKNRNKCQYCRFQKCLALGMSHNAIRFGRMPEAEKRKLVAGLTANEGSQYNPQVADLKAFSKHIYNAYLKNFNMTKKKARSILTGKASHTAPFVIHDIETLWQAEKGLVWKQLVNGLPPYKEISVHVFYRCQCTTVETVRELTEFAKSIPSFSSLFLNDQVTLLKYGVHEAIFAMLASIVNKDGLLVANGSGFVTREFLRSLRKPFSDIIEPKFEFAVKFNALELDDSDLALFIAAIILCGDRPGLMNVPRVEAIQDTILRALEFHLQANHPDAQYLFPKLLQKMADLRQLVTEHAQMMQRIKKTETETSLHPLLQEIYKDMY
In short: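 HepG2 cells transiently transfected with GAL4-UAS multiplexed reporter units driven by exogenous chimeric NR-GAL4 proteins; 24 h compound exposure. Reporter mRNA measured by RT-PCR, 6-FAM primer extension, HpaI digestion and capillary electrophoresis; gain of signal fitted relative to DMSO.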

[8] = molecular target: human Retinoic Acid Receptor beta (RARb), RARB (gene 5915) (UniProt P10826); experiment: ATG_RARb_TRANS: Attagene TRANS-FACTORIAL HepG2 Assay for human Retinoic Acid Receptor beta (AID 2283004; active = hit-call score of the fitted dose curve at least 0.9, where 1 is the maximum)
human Retinoic Acid Receptor beta (RARb), RARB (gene 5915), sequence (P10826 whole entry, looked up, the tested form may be a part): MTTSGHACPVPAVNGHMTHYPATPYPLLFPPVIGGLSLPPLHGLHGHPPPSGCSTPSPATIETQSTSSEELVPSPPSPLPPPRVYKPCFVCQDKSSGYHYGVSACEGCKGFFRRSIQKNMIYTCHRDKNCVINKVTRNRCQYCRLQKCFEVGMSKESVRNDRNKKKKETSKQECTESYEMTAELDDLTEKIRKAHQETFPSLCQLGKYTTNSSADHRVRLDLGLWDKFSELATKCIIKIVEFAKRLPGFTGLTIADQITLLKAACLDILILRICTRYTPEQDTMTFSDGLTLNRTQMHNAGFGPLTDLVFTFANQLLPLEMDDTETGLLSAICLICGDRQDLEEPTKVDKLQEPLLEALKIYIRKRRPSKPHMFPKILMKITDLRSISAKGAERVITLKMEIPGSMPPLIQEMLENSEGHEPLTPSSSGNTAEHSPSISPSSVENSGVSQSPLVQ
In short: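 Induction of reporter mRNA from a chimeric RARb-Gal4 construct was measured by RT-PCR, FAM labelling, HpaI digestion and capillary electrophoresis. Measurements followed 24 h compound treatment of transiently transfected human HepG2 liver cells, with DMSO as baseline.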

[9] = molecular target: Peroxisome proliferator-activated receptor gamma (Homo sapiens) (UniProt P37231); experiment: ATG_PPARg_TRANS: Attagene TRANS-FACTORIAL HepG2 Assay for human Peroxisome Proliferator-activated Receptor-gamma (PPARg) (AID 2283007; active = hit-call score of the fitted dose curve at least 0.9, where 1 is the maximum)
Peroxisome proliferator-activated receptor gamma (Homo sapiens), sequence (P37231 whole entry, looked up, the tested form may be a part): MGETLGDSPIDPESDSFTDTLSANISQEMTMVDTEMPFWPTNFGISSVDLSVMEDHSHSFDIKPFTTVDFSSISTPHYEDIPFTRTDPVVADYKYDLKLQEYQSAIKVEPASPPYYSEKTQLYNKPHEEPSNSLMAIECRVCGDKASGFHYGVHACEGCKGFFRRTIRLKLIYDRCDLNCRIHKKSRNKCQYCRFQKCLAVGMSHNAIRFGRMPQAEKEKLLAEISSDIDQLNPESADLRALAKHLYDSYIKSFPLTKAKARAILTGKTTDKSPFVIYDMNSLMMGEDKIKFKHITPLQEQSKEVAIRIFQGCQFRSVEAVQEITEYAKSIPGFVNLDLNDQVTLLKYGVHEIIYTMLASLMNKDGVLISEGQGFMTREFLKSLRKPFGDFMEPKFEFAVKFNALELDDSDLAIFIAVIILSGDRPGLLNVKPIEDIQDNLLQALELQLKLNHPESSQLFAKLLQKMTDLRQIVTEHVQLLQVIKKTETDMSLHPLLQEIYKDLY
In short: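 Chimeric NR-Gal4 transactivation is measured in transiently transfected HepG2 cells by reporter mRNA induction at 24 h. Detection uses RT-PCR with fluorescent labelling and capillary electrophoresis; DMSO defines baseline.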

[10] = molecular target: Nuclear receptor subfamily 1 group I member 2 (Homo sapiens) (UniProt O75469); experiment: ATG_PXR_TRANS: Attagene TRANS-FACTORIAL HepG2 Assay for human Pregnane X Receptor (PXR) (AID 2283008; active = hit-call score of the fitted dose curve at least 0.9, where 1 is the maximum)
Nuclear receptor subfamily 1 group I member 2 (Homo sapiens), sequence (O75469 whole entry, looked up, the tested form may be a part): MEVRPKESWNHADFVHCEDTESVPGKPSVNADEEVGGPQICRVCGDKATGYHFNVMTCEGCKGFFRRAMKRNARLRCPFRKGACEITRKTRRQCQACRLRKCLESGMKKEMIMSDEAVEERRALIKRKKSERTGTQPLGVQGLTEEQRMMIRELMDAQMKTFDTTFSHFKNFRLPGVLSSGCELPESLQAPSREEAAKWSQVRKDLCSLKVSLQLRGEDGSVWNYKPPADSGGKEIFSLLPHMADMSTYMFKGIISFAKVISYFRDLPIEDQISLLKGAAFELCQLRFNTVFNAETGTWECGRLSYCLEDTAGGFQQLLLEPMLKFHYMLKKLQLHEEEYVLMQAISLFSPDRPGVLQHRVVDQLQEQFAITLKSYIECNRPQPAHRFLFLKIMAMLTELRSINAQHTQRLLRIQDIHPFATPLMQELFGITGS
In short: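 Read-out is fluorescence of labelled reporter cDNA fragments separated by capillary electrophoresis after RT-PCR and HpaI digestion. Source: HepG2 cells carrying PXR-GAL4/UAS reporter constructs, treated 24 h; activity fitted upward relative to DMSO.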

[11] = ATG_NRF2_ARE_CIS: Attagene CIS-FACTORIAL HepG2 Assay for human Nuclear Factor Erythroid 2 Related Factor 2 (NFR2) response to Antioxidant Response Elements (ARE) (AID 2282992); conditions: HepG2 Attagene ARE/NRF2 reporter, transcription factor activity; actives raise or lower the signal;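 as to AC50: reporter mRNA level measured by RT-PCR and capillary electrophoresis fluorescence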
In short: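 Transient MRTU transfection of HepG2; 24 h compound exposure; TriZol RNA, RT with oligo(dT), PCR, 6-FAM primer extension, HpaI cut, CE. Bidirectional fit vs DMSO.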

[12] = BSK_3C_TissueFactor: BioMAP Diversity Plus: 3C Assay for Tissue Factor Biomarker Activity (AID 2282997); conditions: BioMAP 3C HUVEC, tissue factor biomarker readout; actives raise or lower the signal
In short: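 Dosing of human umbilical vein endothelial cells preceded a 24 h incubation. Tissue Factor was then read by ELISA, with increases and decreases both scored relative to DMSO controls.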

[13] = BSK_3C_uPAR: BioMAP Diversity Plus: 3C Assay for Urokinase-type plasminogen activator receptor (uPAR) Biomarker Activity (AID 2282998); conditions: BioMAP 3C HUVEC, uPAR biomarker ELISA; actives raise or lower the signal
In short: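 ELISA readout of uPAR on human vascular endothelium (umbilical vein primary cells), taken 24 h after chemical dosing. Increases and decreases are both fitted relative to DMSO vehicle.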

[14] = BSK_3C_VCAM1: BioMAP Diversity Plus: 3C Assay for Vascular cell adhesion molecule 1 (VCAM1) Biomarker Activity (AID 2282999); conditions: BioMAP 3C HUVEC, VCAM1 ELISA, cytokine-stimulated; actives raise or lower the signal
In short: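 Human umbilical vein endothelial cells (3C system), biomarker read by ELISA 24 h after dosing; bidirectional fit against DMSO baseline. Cytotoxicity tracked by SRB total-protein staining in parallel cultures at biomarker time.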

[15] = BSK_4H_Eotaxin3: BioMAP Diversity Plus: 4H Assay for Eotaxin 3 Biomarker Activity (AID 2283000); conditions: primary human endothelial cells (HUVEC); actives raise or lower the signal
In short: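 Human umbilical vein endothelial cells (BSK_4H system) dosed with test chemical; Eotaxin-3 (CCL26) measured by ELISA 24 h after dosing. Bidirectional curve fitting relative to DMSO negative control as baseline.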

[16] = read-out: Intercellular Adhesion Molecule 1 (ICAM1), ICAM1 (gene 3383); experiment: BSK_3C_ICAM1: BioMAP Diversity Plus: 3C Assay for Intercellular Adhesion Molecule 1 (ICAM1) Biomarker Activity (AID 2283003); conditions: primary human endothelial cells (HUVEC); actives raise or lower the signal
In short: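 Primary human umbilical vein endothelial cells in the BioMAP 3C system were exposed to chemicals for 24 h, then ICAM-1 was quantified by ELISA. Activity was fitted bidirectionally against the DMSO negative control baseline.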

[17] = BSK_3C_Proliferation: Cell Proliferation Assessment in the BioMAP Diversity Plus: 3C Assay (AID 2283006); conditions: primary human endothelial cells (HUVEC);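 as to AC50: potency may reflect either rise or fall in cell number versus DMSO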
In short: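 Human umbilical vein endothelial cells were grown sub-confluent and exposed to chemical for 48 h, then fixed with 10% TCA and stained with 0.1% sulforhodamine B; absorbance at 560 nm gave relative cell number, fitted bidirectionally against DMSO baseline.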

[18] = molecular target: Retinoic acid receptor alpha (Homo sapiens) (UniProt P10276); experiment: ATG_RARa_TRANS: Attagene TRANS-FACTORIAL HepG2 Assay for human Retinoic Acid Receptor alpha (RARa) (AID 2283005; active = hit-call score of the fitted dose curve at least 0.9, where 1 is the maximum)
Retinoic acid receptor alpha (Homo sapiens), sequence (P10276 whole entry, looked up, the tested form may be a part): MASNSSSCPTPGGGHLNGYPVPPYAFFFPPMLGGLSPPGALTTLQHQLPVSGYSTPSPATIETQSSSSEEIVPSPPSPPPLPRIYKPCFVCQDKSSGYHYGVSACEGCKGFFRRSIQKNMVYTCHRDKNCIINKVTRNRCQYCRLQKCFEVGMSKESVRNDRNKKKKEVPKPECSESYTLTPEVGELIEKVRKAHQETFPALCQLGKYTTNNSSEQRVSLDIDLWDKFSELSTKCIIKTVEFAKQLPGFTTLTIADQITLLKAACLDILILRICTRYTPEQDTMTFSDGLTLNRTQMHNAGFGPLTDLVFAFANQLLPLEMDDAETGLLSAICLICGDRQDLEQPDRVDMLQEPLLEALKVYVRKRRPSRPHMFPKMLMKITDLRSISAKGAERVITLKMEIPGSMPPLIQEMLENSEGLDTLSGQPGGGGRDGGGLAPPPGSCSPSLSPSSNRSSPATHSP
In short: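 HepG2 transiently transfected with multiplex GAL4-UAS reporter units including a human RARa–GAL4 chimera; 24 h compound exposure. Reporter mRNA quantified by RT-PCR, 6-FAM labeling and capillary electrophoresis; gain of signal versus DMSO.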

[19] = molecular target: human Retinoic Acid Receptor gamma (RARg), RARG (gene 5916) (UniProt P13631); experiment: ATG_RARg_TRANS: Attagene TRANS-FACTORIAL HepG2 Assay for human Retinoic Acid Receptor gamma (RARg) (AID 2283009; active = hit-call score of the fitted dose curve at least 0.9, where 1 is the maximum)
human Retinoic Acid Receptor gamma (RARg), RARG (gene 5916), sequence (P13631 whole entry, looked up, the tested form may be a part): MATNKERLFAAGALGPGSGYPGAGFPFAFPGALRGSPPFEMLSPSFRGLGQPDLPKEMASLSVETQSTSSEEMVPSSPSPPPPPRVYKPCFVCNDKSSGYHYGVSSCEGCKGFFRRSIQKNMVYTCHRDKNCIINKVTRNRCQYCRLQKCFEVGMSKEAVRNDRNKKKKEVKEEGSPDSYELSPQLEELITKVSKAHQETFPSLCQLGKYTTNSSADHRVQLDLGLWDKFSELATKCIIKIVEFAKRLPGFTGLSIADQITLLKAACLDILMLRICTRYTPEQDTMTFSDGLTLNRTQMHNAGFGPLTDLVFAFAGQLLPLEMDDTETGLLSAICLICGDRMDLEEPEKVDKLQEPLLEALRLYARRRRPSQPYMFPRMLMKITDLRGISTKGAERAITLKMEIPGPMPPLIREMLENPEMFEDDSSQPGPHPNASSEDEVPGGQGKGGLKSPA
In short: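 HepG2 cells transiently transfected with multiplexed reporter units expressing chimeric RARg-GAL4 and GAL4-UAS-driven reporters; 24 h compound exposure. Reporter mRNA quantified by RT-PCR with fluorescent labelling and capillary electrophoresis; gain-of-signal fitted relative to DMSO baseline.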

[20] = molecular target: human RAR-related Orphan Receptor beta (RORb), RORB (gene 6096) (UniProt Q92753); experiment: ATG_RORb_TRANS: Attagene TRANS-FACTORIAL HepG2 Assay for human RAR-related Orphan Receptor beta (RORb) (AID 2283010; active = hit-call score of the fitted dose curve at least 0.9, where 1 is the maximum)
human RAR-related Orphan Receptor beta (RORb), RORB (gene 6096), sequence (Q92753 whole entry, looked up, the tested form may be a part): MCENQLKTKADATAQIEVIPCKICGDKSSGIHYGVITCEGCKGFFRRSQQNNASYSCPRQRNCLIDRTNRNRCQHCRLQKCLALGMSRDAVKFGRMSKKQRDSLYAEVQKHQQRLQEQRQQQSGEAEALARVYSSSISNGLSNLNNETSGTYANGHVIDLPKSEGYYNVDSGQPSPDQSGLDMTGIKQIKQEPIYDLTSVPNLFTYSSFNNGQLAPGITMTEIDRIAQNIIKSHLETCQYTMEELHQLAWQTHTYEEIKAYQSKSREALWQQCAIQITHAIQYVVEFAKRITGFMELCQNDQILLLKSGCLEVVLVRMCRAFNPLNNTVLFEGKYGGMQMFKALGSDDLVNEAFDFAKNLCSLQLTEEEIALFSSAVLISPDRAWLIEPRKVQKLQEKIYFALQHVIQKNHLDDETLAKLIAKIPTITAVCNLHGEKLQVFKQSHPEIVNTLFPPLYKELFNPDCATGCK
In short: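 HepG2 cells were transiently transfected with multiplexed GAL4-UAS reporter units expressing chimeric nuclear receptor–GAL4 proteins, then dosed for 24 h. Reporter mRNA was quantified by RT-PCR with fluorescent labelling and capillary electrophoresis; gain of signal was fitted relative to DMSO.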

Measured: AC50

COCC(C)N (stereo unspecified)
inactive: [1] | [2] | [3] | [4] | [5] | [6] | [7] | [8] | [9] | [10]

N#CCc1ccc(Cl)cc1Cl
inactive: [1] | [2] | [3] | [11] | [5] | [6] | [7] | [9] | [10]

CCCCC/C=C\C/C=C\CCCCCCCC(=O)OC
inactive: [1] | [2] | [4]
active: [3] 37 µM | [5] 180 µM | [12] 20 µM | [13] 33.7 µM | [14] 30 µM | [15] 34 µM | [7] 100 µM | [16] 32.7 µM | [17] 27.1 µM | [9] 4.68 µM | [10] 47.6 µM

CC(C)c1ccc2cc(C(C)C)ccc2c1
active: [11] 100 µM | [10] 7.42 µM
inactive: [1] | [2] | [3] | [4] | [9]

CCCNC(=O)NS(=O)(=O)c1ccc(Cl)cc1
not listed: [4] | [6] | [12] | [13] | [14] | [15] | [16] | [17]
inactive: all other assays above

C=CCCCCCCCCC(=O)OCCCC
active: [9] 67.8 µM
inactive: [1] | [2] | [3] | [11] | [5] | [6] | [7] | [10]

CC(=O)OCc1ccco1
inactive: [1] | [2] | [3] | [4] | [18] | [9] | [10] | [20]
active: [11] 45.3 µM

CCO[Si](C)(OCC)OCC
not listed: [4] | [6] | [8] | [9] | [18] | [19]
inactive: all other assays above

CC1=CC[C@H]2C[C@@H]1C2(C)C
inactive: [1] | [2] | [3] | [11] | [4] | [18] | [9] | [10]

Cc1ccc2oc(=O)ccc2c1
active: [11] 58.4 µM
inactive: [1] | [2] | [3] | [18] | [9] | [10]

O=C(c1ccccc1)C1CCC1
inactive: [1] | [2] | [3] | [11] | [4] | [7] | [9] | [10] | [20]

CC(C)=CCCC(C)C=O (stereo unspecified)
active: [10] 7.95 µM
inactive: [1] | [2] | [3] | [11] | [6] | [7] | [9]
